The results in this text go back to PubChem BioAssay AID1259415 (National Center for Advancing Translational Sciences (NCATS), 2018).

The whole screen tested about 410,000 compounds, of which about 18,000 (4.4%) were called active. Inconclusive results (about 7%) are left out. Rule as the data show it: active = activity change below about -60%; inconclusive = no clear call, values can overlap the other calls; inactive = above about -39%. The list comes from a sample in which actives are over-represented; it also holds similar structures and randomly drawn compounds.
% is scaled to controls: 0 for no effect and ±100 for the full control effect.

The assay in a line: qHTS Assay for inhibitors of the human cytomegalovirus (HCMV). The conditions noted are these: HFF cells, HCMV-luciferase reporter, 72 h; at 57.5 µM; active compounds read low. An outline of the steps:
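Steps: HFFs plated, 16 h 37C; compounds added; HCMV-luciferase added to MOI 1 PFU/cell; 72 h 37C; OneGlo reagent, 5 min room temperature; luminescence read, normalized to controls.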
In general terms: Quantitative high-throughput screening tests each substance at several concentrations.
As for `CN(c1ccccc1)S(=O)(=O)c1cc(C(=O)N2CCN(c3ncccn3)CC2)ccc1Cl`, the activity change, negative = inhibition was -61.7% (active). In the case of `CCOc1ccc(C(=O)/C=C/c2cn(CC(O)CN3CCCCCC3)c3ccccc23)cc1` (stereo not drawn) it was -29% (inactive); in that of `Cc1nn2c(=O)cc(COC(=O)c3cccc(NC(=O)COc4ccccc4Cl)c3)nc2s1`, 14% (inactive); in that of `COc1ccc(S(=O)(=O)c2cn(C)c3cc(N4CCCCC4)c(F)cc3c2=O)cc1`, -2.52% (inactive). In the case of `COC(=O)c1ccc(NC(=O)CCc2c(C)nc3c(c(C)nn3-c3ccc(C)cc3)c2C)cc1` it was -19.7% (inactive). As for `COC(=O)[C@@H]1[C@@H](CO)[C@@H]2Cn3c(cccc3=O)[C@H]1N2CC1CCCC1`, the figure is 13.6% (inactive).

Turning to `Cc1cccc(NC(=O)N2CCN(C)c3ncccc32)c1C`, the activity change, negative = inhibition was 12% (inactive). As for `Cc1ccc(-n2nc3c(c2NC(=O)CCC2CCCCC2)CS(=O)C3)cc1` (stereo not drawn), the figure is -68.2% (active). In the case of `CC(=O)N1CCSc2ccc(S(=O)(=O)N3CCC(C)CC3)cc21` it was -33.3% (inactive); in that of `CCC[C@H]1[C@H](NCC2CCCCC2)CC[C@@]23CCCN2C(=O)CCC[C@@H]13`, -6.34% (inactive). Take `O=C(CN1C2CCC1CC(NC(=O)C1CC1)C2)NCc1ccccc1` (stereo not drawn): the activity change, negative = inhibition is 18.9% (inactive). In the case of `O=C(O)c1ccc(OCC2CCCO2)cc1` (stereo not drawn) it was 63.5% (inactive); in that of `Cc1cc(C)n(-c2nnc(N3CCN(c4ccccc4)CC3)nn2)n1`, -11.6% (inactive); in that of `Cc1nnnn1/C(=C\c1ccccc1)C(=O)OCC(=O)N1CC2(C)CC1CC(C)(C)C2` (stereo not drawn), -85.3% (active). As for `COc1ccc(Cl)cc1NC(=O)CCC(=O)c1ccc(C)cc1`, the figure is -19.2% (inactive).

Regarding `O=C(Cn1cnc2ccccc2c1=O)Nc1cccc(S(=O)(=O)N2CCCCC2)c1`, the activity change, negative = inhibition is 0% (inactive). As to `O=C(CC1C(=O)NCCN1CC(c1ccccc1)c1ccccc1)NCCc1cn[nH]c1` (stereo not drawn), the activity change, negative = inhibition is -37.4% (inactive). With `COc1ccc(-c2cc(C(F)(F)F)nc(S(C)(=O)=O)n2)cc1OC`, the activity change, negative = inhibition is -98.2% (active).

In the case of `COc1ccccc1-c1noc(CSc2nc(C)cc(=O)[nH]2)n1`, the activity change, negative = inhibition is -61.9% (active).

For `CCOC(=O)C1CCN(Cc2nnc(-c3cccc(Br)c3)o2)CC1`, the activity change, negative = inhibition is -20.4% (inactive).

For `Cc1ccc(-c2noc(CNC(=O)c3ccoc3C)n2)cc1`, the activity change, negative = inhibition was -11.6% (inactive). For the compound `COc1ccc(C(=O)NC(=S)NNC(=O)CCc2ccccc2)cc1`, the activity change, negative = inhibition is -85.4% (active).

Consider `Cn1cc(-c2ccccc2)cc(C#N)c1=O`, for which the activity change, negative = inhibition was -1.91% (inactive). In the case of `O=C(Cn1nc(Cc2cccnc2)c2ccccc2c1=O)NCC1CCCO1` (stereo not drawn) it was -1.61% (inactive); in that of `CC1CCN(c2ccc([N+](=O)[O-])c(SCCO)c2)CC1`, -72.7% (active); in that of `CCOC(=O)Nc1ccc2c(c1)N(C(=O)CCCl)c1ccccc1[S@]2=O`, -102% (active). As for `COc1ccc(F)c(-c2nc(CN3CCC(c4ccccc4)CC3)c(C)o2)c1`, the figure is -14% (inactive); as for `COc1ccc(N2CC(C(=O)NCCN3C(=O)S/C(=C\c4cccnc4)C3=O)CC2=O)c(OC)c1` (stereo not drawn), 24.9% (inactive). As for `CC(C)NC(=O)c1nnc2n1CCN(C(=O)C1(c3ccc(Cl)cc3)CCCC1)C2`, the figure is -2.1% (inactive). Regarding `O=C(COc1cc(Cl)c(Cl)cc1Cl)NC(=O)NC1CCCC1`, the activity change, negative = inhibition was 65.3% (inactive).

`NC(c1csc(NC(=O)Nc2ccccc2Oc2ccccc2)n1)c1ccccc1Cl` (stereo not drawn): the activity change, negative = inhibition was -24.7% (inactive). As for `COc1ccc(CCC(=O)NCc2ccc3c(c2)CCN3C(=O)c2ccc(F)cc2)cc1`, the figure is 15.1% (inactive); as for `CN(c1ccccc1)S(=O)(=O)c1ccc(C(=O)NCc2cccnc2)cc1`, -0.899% (inactive); as for `CCOC(=O)c1ccc(NC(=O)c2nc(SCc3ccc(F)cc3)ncc2Cl)cc1`, 13.6% (inactive). In the case of `Cc1ccc(C(=O)Nc2nc(N)n(-c3ccccc3)n2)cc1` it was 68.4% (inactive); in that of `CCC(Cc1ccccc1)NS(=O)(=O)c1ccc2c(c1)NC(=O)CS2` (stereo not drawn), -70.6% (active). In the case of `Cc1ccc(OCCC(=O)Nc2ccc(S(=O)(=O)Nc3nccs3)cc2)cc1` it was -11.9% (inactive); in that of `O=C(c1cccc(F)c1)N1CCN(c2ccc([N+](=O)[O-])c3cccnc23)CC1`, -7.42% (inactive). For the compound `Cc1cccc(N(C)C(=O)CS(=O)(=O)c2cccc3nsnc23)c1`, the activity change, negative = inhibition is -14.6% (inactive).

For `Cc1cccc(N=C2NC(=O)/C(=C/c3cn(C)c4ccccc34)S2)c1`, the activity change, negative = inhibition was -80% (active). As for `COc1ccc(S(=O)(=O)Nc2cccnc2)c(Cl)c1Cl`, the figure is -8.35% (inactive); as for `COc1cccc(CNc2ncc(-c3ccccc3)n2C)c1`, 34.7% (inactive). In the case of `O=C(CCc1cn(Cc2ccc(F)cc2)c2ccccc12)NC1CCCCC1` it was 4.53% (inactive); in that of `CCc1nnc(SCC(=O)Nc2cc(OC)ccc2OC)nc1CC`, 0% (inactive).

As to `Cc1cc(C)cc(NC(=O)CSc2nc(=O)n(CCN3CCOCC3)c3c2CCC3)c1`, the activity change, negative = inhibition was 14.5% (inactive). In the case of `COc1ccc(CC(=O)Nc2nc(-c3ccc(F)c(F)c3)cs2)cc1OC` it was -78.6% (active); in that of `CCSc1ccccc1C(=O)NCc1ccc(OC)cc1`, -19.4% (inactive); in that of `OCCC1CN(Cc2ccc3nsnc3c2)CCN1C1CCCC1` (stereo not drawn), -14.5% (inactive). As for `CCOc1ncccc1C(=O)Nc1ccc(S(=O)(=O)Nc2nc(C)cc(C)n2)cc1`, the figure is 4.63% (inactive); as for `CCOc1ccccc1NC(=O)Cn1nnc(C(=O)NCc2cccs2)c1N`, -78.3% (active). In the case of `CCOC(=O)c1cc2c(=O)n3ccccc3nc2n(CC2CCCO2)c1=NC(=O)c1ccc(C(C)(C)C)cc1` (stereo not drawn) it was 23.6% (inactive). On to `Cc1ccc(C)c(Cn2c(=O)n(CCC(=O)NCc3ccc4c(c3)OCO4)c(=O)c3sccc32)c1`, for which the activity change, negative = inhibition was -25.1% (inactive). In the case of `Cc1ccc2nsnc2c1S(=O)(=O)N1CCCC1C(=O)O` (stereo not drawn) it was -8.96% (inactive); in that of `CCc1ccc(NC(=O)c2nn(-c3ccc(C)cc3)c(=O)n(C)c2=O)cc1`, -12.5% (inactive). In the case of `CCOc1ccc(-n2c(SCC(=O)NCc3ccccc3)nc3n[nH]c(C)c3c2=N)cc1` it was 35.6% (inactive); in that of `Cc1ccn(CC(=O)NC2CCCN(Cc3ccccc3F)C2)n1` (stereo not drawn), -8.34% (inactive). For `COc1ccc2c(c1)c(N1CCCC1=O)c(C(=O)Nc1ccccc1C(F)(F)F)n2C`, the activity change, negative = inhibition was -24.2% (inactive). As for `Cc1cccc(NC(=O)c2ccc(COc3ccccc3[N+](=O)[O-])o2)n1`, the figure is -4.62% (inactive).
